The results in this text go back to paper PMC5836133, “The intracellular immune receptor Rx1 regulates the DNA-binding activity of a Golden2-like transcription factor”.

The full ranking holds about 16,000 sequences; the median of “e-score” is about -0.044, and the highest 2% start at about 0.38. Shown is part of a subset that was picked to be rich in the highest values.

The assay concerns the target T1, GST-NbGlk1(82-244) (Nicotiana benthamiana).
T1 chain: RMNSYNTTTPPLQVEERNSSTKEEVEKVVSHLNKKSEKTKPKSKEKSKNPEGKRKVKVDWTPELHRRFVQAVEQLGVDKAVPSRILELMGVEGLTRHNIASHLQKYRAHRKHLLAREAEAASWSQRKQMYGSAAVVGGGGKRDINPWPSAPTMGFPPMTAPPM
The assay is described as follows: protein-binding microarray; NbGlk1 is a Golden2-like transcription factor of Nicotiana benthamiana; high values mean tight binding. To be noted: protein: recombinant; tags: GST (pTH6838); dsDNA, one strand shown.
For AGCGAGAT, the binding signal was determined as 0.269 ± 0.0866 E-score.

For AGATATGG, the binding signal amounted to 0.373 ± 0.0298 E-score.

Consider AGGATTCC, for which the binding signal is 0.448 ± 0.00523 E-score.

ACAGATAC: the binding signal was 0.276 ± 0.00718 E-score.

For the sequence AATCTCCG, the binding signal is 0.437 ± 0.00941 E-score.

AAGTAGAT: the binding signal is 0.216 ± 0.0697 E-score.

Consider AGGATATA, for which the binding signal is 0.211 ± 0.0455 E-score.

Regarding AGGAGATA, the binding signal amounted to 0.228 ± 0.0512 E-score.

For AGATCGTG, the binding signal is 0.339 ± 0.0193 E-score.

On to ACGATTCC, for which the binding signal stood at 0.4 ± 0.0168 E-score.

As for AAAATAAT, the binding signal is 0.205 ± 0.0493 E-score.

As to CAATCGTA, the binding signal stood at 0.235 ± 0.0447 E-score.

For CAATATCC, the binding signal was 0.337 ± 0.0344 E-score.

As to ATATTCCA, the binding signal worked out at 0.326 ± 0.0114 E-score.

Consider ATTTTAGA, for which the binding signal amounted to 0.221 ± 0.0235 E-score.

Consider ACGATTTG, for which the binding signal turned out to be 0.264 ± 0.0306 E-score.

On to ATTCGAAA, for which the binding signal stood at 0.208 ± 0.0296 E-score.

In the case of ATATTGAG, the binding signal is 0.214 ± 0.00643 E-score.

For ATCTCTAA, the binding signal came out at 0.216 ± 0.0218 E-score.

For AGGTAAAT, the binding signal was determined as 0.205 ± 0.0739 E-score.

Regarding ATACGAAT, the binding signal was determined as 0.352 ± 0.0554 E-score.

Take ATCTTATC: the binding signal came out at 0.288 ± 0.0568 E-score.

AAAGTAAT: the binding signal came to 0.215 ± 0.0195 E-score.

As to AATCTGAG, the binding signal came to 0.415 ± 0.0436 E-score.

In the case of ATCCAATC, the binding signal is 0.254 ± 0.066 E-score.

Regarding AAATCCCC, the binding signal stood at 0.368 ± 0.0151 E-score.

For the sequence ATAACGTA, the binding signal worked out at 0.205 ± 0.0524 E-score.

With AGATTGCC, the binding signal stood at 0.4477 ± 0.0014 E-score.

Consider AAGTATCT, for which the binding signal was 0.249 ± 0.0273 E-score.

In the case of AATAAAAT, the binding signal came to 0.285 ± 0.0273 E-score.

On to AATTGGAT, for which the binding signal is 0.2 ± 0.0585 E-score.

As for AAGATCCC, the binding signal worked out at 0.333 ± 0.0797 E-score.

Regarding AATCCAAA, the binding signal is 0.4128 ± 0.00044 E-score.

Take AGTGTAAT: the binding signal was 0.362 ± 0.0129 E-score.

Regarding AATCATGT, the binding signal is 0.304 ± 0.0651 E-score.

Take ACAATCGA: the binding signal was 0.201 ± 0.0349 E-score.

On to ATTCTGTG, for which the binding signal came to 0.25 ± 0.0953 E-score.

AATATATC: the binding signal came out at 0.311 ± 0.00568 E-score.

Take ATGCAAAT: the binding signal came to 0.299 ± 0.0135 E-score.

Consider AATCCGGG, for which the binding signal came out at 0.368 ± 0.0574 E-score.

On to AATCTGGC, for which the binding signal came out at 0.416 ± 0.0222 E-score.

As for AATATTTA, the binding signal stood at 0.216 ± 0.021 E-score.

Turning to CAATCCGC, the binding signal was 0.305 ± 0.107 E-score.

In the case of AATCCTAC, the binding signal was found to be 0.3426 ± 0.00211 E-score.

With ACGAGATC, the binding signal came to 0.41 ± 0.00651 E-score.

AGGGTAAT: the binding signal was determined as 0.262 ± 0.0657 E-score.

With AATCCGAG, the binding signal stood at 0.384 ± 0.0199 E-score.

For AGATATGA, the binding signal was determined as 0.318 ± 0.00331 E-score.

Regarding CACGATTA, the binding signal came out at 0.202 ± 0.0336 E-score.

As to ATATAAGA, the binding signal was determined as 0.21 ± 0.0738 E-score.

For the sequence AAATCTGC, the binding signal is 0.4558 ± 0.00312 E-score.

Consider AACAGATC, for which the binding signal came out at 0.305 ± 0.0266 E-score.

Turning to AATCCACA, the binding signal was 0.419 ± 0.00571 E-score.

For the sequence AGAATCTA, the binding signal turned out to be 0.48 ± 0.00879 E-score.

As for ATCCTAGC, the binding signal turned out to be 0.237 ± 0.018 E-score.

AATCAGCG: the binding signal turned out to be 0.312 ± 0.0496 E-score.

Regarding AATCCATC, the binding signal is 0.367 ± 0.0565 E-score.

Take ATAGATAT: the binding signal was determined as 0.394 ± 0.0151 E-score.

Regarding AAATTACC, the binding signal stood at 0.252 ± 0.0504 E-score.

For ATCCAGCC, the binding signal turned out to be 0.215 ± 0.0455 E-score.

With ACGGATCT, the binding signal was 0.265 ± 0.053 E-score.

For ATATGGAA, the binding signal was 0.219 ± 0.0165 E-score.

Regarding ATACAAAA, the binding signal stood at 0.251 ± 0.0113 E-score.

Consider ATCCTAAC, for which the binding signal turned out to be 0.254 ± 0.069 E-score.

As to AAAGCGAT, the binding signal came to 0.215 ± 0.0733 E-score.

Turning to ATCCTGTG, the binding signal was found to be 0.205 ± 0.0418 E-score.

ATTCTAGA: the binding signal was 0.2 ± 0.0443 E-score.

Regarding AGATCCCC, the binding signal came to 0.378 ± 0.0125 E-score.

Consider CAGATTCA, for which the binding signal was found to be 0.293 ± 0.0151 E-score.

For AAGCGATC, the binding signal was 0.294 ± 0.0444 E-score.

As to ATTACTCA, the binding signal turned out to be 0.208 ± 0.0879 E-score.

AGATTCTA: the binding signal was 0.4515 ± 0.00133 E-score.

Turning to ATCCCAGA, the binding signal was 0.276 ± 0.00637 E-score.

For the sequence CAATCCAA, the binding signal is 0.298 ± 0.0654 E-score.

Consider ATCTGCTA, for which the binding signal is 0.331 ± 0.0558 E-score.

For the sequence CAGATTGC, the binding signal is 0.4754 ± 0.00468 E-score.

On to ATTCTTCC, for which the binding signal is 0.221 ± 0.0993 E-score.

As to AAATCCTA, the binding signal amounted to 0.417 ± 0.00908 E-score.

AATCATCG: the binding signal was 0.225 ± 0.0433 E-score.

For AACAGAAT, the binding signal was 0.301 ± 0.106 E-score.

In the case of AAAATCGT, the binding signal was 0.39 ± 0.0061 E-score.

In the case of ATAGTAGA, the binding signal is 0.201 ± 0.11 E-score.

For the sequence AGGGAATC, the binding signal was determined as 0.477 ± 0.0128 E-score.

As to ATTCTCTA, the binding signal amounted to 0.306 ± 0.094 E-score.

Take AAGATCCT: the binding signal was 0.339 ± 0.00784 E-score.

With AATCGACG, the binding signal was 0.243 ± 0.0212 E-score.
